Each structure is given as a SMILES string. Inconclusive results are not listed. Entries that show only a call come without a potency. A number with no mark means an inactive call. Active and inactive are the calls of the source. The call rests on the fitted dose curve.
Potency means the concentration at half of the fitted maximal effect.

The experiment is described as follows: qHTS assay for small molecules that induce genotoxicity in human embryonic kidney cells expressing luciferase-tagged ATAD5 - cell viability (AID 651634). Further: nearly all actives have a fitted effect of over 25% in size. Conditions: HEK293T ATAD5-luc cells viability, CellTiter-Fluor, 15.5 h; series mostly up to 83.3 µM. From the text:
National Center for Advancing Translational Sciences [NCATS]
NIH Chemical Genomics Center [NCGC]
U.S. Environmental Protection Agency [EPA]
National Institutes of Environmental Health Sciences [NIEHS]
National Toxicology Program [NTP]
U.S. Food and Drug Administration [FDA]
Enhanced Level of Genome Instability Gene 1 (ELG1; human ATAD5) protein levels increase in response to various types of DNA damage. Using a luciferase reporter-gene tagged with ElG1, a cell-based assay [developed by Kyungjae Myung, NHGRI, NIH] was used to measure the induction of ATAD5 in human embryonic kidney cells (HEK293T). So, increase in luciferase activity can be used to identify the compounds that cause genetic stress. In addition to genotoxicity, these cells were also used to test for cytotoxicity by measuring the protease activity within live cells.
Tox21 Assay Protocol Summary:
For cytotoxicity screening, 2,000 cells in 5 uL/well were dispensed into white, solid-bottom 1536-well plates using a Multidrop Combi (Thermo Scientific) dispenser. Following transfer of 23 nL compound or DMSO vehicle by a pin tool, the plates were incubated 15.5 hr at 37C and 5% CO2. 1 ul CellTiter-Fluor reagent (Promega, Madison, WI) was then added to each plate and following 30 min incubation at 37C, fluorescence intensity was quantified on a ViewLux CCD-based plate reader.
As for `CCCCCCC(=O)CCCCCC/C=C/C[C@@H](O)[C@H](O)[C@@](N)(CO)C(=O)O`, the Potency result was “inactive”.

`CC(C)(C)c1cc(O)ccc1O`: the Potency entry is “inactive”.

As for `CN(C)CCN(C)C`, the Potency entry is “inactive”.

For the molecule `CCOC(=O)COc1ccc(Cl)cc1Cl`, the Potency entry was “inactive”.

On to `ClCC1CO1` (stereo not given), for which the Potency entry was “inactive”.

Regarding `CCOP(=S)(OCC)SCCl`, the Potency entry is “inactive”.

For the molecule `CCCOc1nn(C(=O)NS(=O)(=O)c2ccccc2C(=O)OC)c(=O)n1C`, the Potency entry is “inactive”.

As to `CC[C@@H](CO)NC(=O)[C@@H]1C=C2c3cccc4[nH]cc(c34)C[C@H]2N(C)C1`, the Potency entry is “inactive”.

In the case of `N#CN=C1SCCN1Cc1ccc(Cl)nc1`, the Potency entry is “inactive”.

As to `C[C@H]1CCCC(=O)CCC/C=C/c2cc(O)cc(O)c2C(=O)O1`, the Potency was 20.9 µM (active).

As for `CC[C@@H](CO)NC(=O)[C@@H]1C=C2c3cccc4c3c(cn4C)C[C@H]2N(C)C1`, the Potency result was “inactive”.

Turning to `CC1N=C(N)OC1c1ccccc1` (stereo not given), the Potency result is “inactive”.

Consider `COP(=O)(O)OC`, for which the Potency entry was “inactive”.

For `CC(=O)CN(CC(C)=O)N=O`, the Potency entry was “inactive”.

Take `O=S1(=O)OCCO1`: the Potency result was “inactive”.

Regarding `O=C1CC(=O)NC(=O)N1`, the Potency result was “inactive”.

On to `CN(C)C1CCCCC1`, for which the Potency result was “inactive”.

Take `C=CC(=O)OCCN(C)C`: the Potency result was “inactive”.

For the molecule `Clc1nc(Cl)nc(Nc2ccccc2Cl)n1`, the Potency entry was “inactive”.

Take `COc1ccc(C=O)cc1O`: the Potency entry is “inactive”.

On to `Cc1ccc2cc(C)ccc2c1`, for which the Potency result is “inactive”.

With `CCOC(=O)NC(C)(C)Cc1ccc(Cl)cc1`, the Potency result is “inactive”.

As to `Oc1ccc2c3c1O[C@H]1[C@@H](O)C=C[C@H]4[C@@H](C2)NCC[C@@]341`, the Potency entry was “inactive”.

On to `COc1ccccc1OC`, for which the Potency result was “inactive”.

Take `N[C@@H](Cc1ccc(Oc2cc(I)c(O)c(I)c2)c(I)c1)C(=O)O`: the Potency entry was “inactive”.

For the molecule `C/C(=N\NC(=O)Nc1cc(F)cc(F)c1)c1ncccc1C(=O)O`, the Potency entry was “inactive”.

For `CC(C)(N)Cc1ccc(Cl)cc1`, the Potency result was “inactive”.

As to `CCC1(c2ccccc2)C(=O)N(COC)C(=O)N(COC)C1=O`, the Potency result was “inactive”.

Regarding `C=C(Cl)CCl`, the Potency result is “inactive”.

Turning to `O=C(Cl)/C=C/C(=O)Cl`, the Potency result is “inactive”.

For `OCC(Cl)CCl` (stereo not given), the Potency entry is “inactive”.

Regarding `CCC1(c2ccccc2)CCC(=O)NC1=O` (stereo not given), the Potency result is “inactive”.

`CC(Cl)(Cl)Cl`: the Potency entry was “inactive”.

With `CN=CNc1ccc(C)cc1C`, the Potency entry is “inactive”.

`CNC(=O)NC(O)C(Cl)(Cl)Cl` (stereo not given): the Potency result was “inactive”.

On to `O=c1[nH]oc2c1CCNC2`, for which the Potency result is “inactive”.

With `COP(=O)(OC)O/C(C)=C/C(=O)N(C)C`, the Potency entry was “inactive”.

As to `Brc1c(Br)c(Br)c(Br)c(Br)c1Br`, the activity, negative = cytotoxicity is 13.6% [at 8.08 µM].

`CON(C)C(=O)Nc1ccc(Br)c(Cl)c1`: the Potency entry was “inactive”.

Regarding `S=C=S`, the Potency result was “inactive”.

The values above are taken from PubChem BioAssay (Tox21).
